# High-throughput results (PubChem)
# Mcl1 Noxa PPI: Mcl-1/Noxa interaction inhibition; inhibition, % at 21.7 µM; TR-FRET Mcl-1/Noxa peptide binding, 2 h; 1.5% of 220,000 active; Q07820; AID 1022;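 active means compounds that cut the protein-peptide binding signal by more than 50% relative to plate controls in a single-dose test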;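 further: His-tagged Mcl-1 with rhodamine Noxa BH3 peptide and terbium anti-His antibody; 0% = Mcl-1 plus Noxa peptide wells and 100% = peptide-only wells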
# Bim-Mcl-1: disrupts Bim peptide binding to human Mcl-1. Bead-based flow cytometry, Bim peptide-Mcl-1 binding. inhibition, % at 10 µM. 0.1% of 190,000 active; in the data active means inhibition above about 40%;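 further: 0% = no compound tracer wells and 100% = peptide blocker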
# eIF4E-4G inh: eIF4E/eIF4G interaction inhibition in translation initiation | P63073+Q04637 | 0.37% of 220,000 active | AID 782 | TR-FRET eIF4E-eIF4GI(517-606) binding, 2 h | inhibition, % at 21.7 µM;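 further: 0% = full FRET control wells and 100% = background wells lacking eIF4GI fragment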
# 14-3-3 Bad PPI: disrupts binding of bovine 14-3-3 zeta to phospho-Bad peptide. TR-FRET 14-3-3zeta/Dy647-pBad peptide displacement, 1 h. AID 781. inhibition, % at 21.7 µM. 0.71% of 220,000 active;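 active means inhibition above about 70%, limit read from the data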;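 further: 0% = full 14-3-3 plus peptide FRET controls and 100% = background without 14-3-3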
# NCF1 inh: p47phox (human) inhibition; P14598; p47phox/p22phox peptide binding, fluorescence polarization, 2 h; inhibition, % at 24.7 µM; 0.53% of 220,000 active;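 further: 0% = p47phox with labelled peptide and 100% = labelled peptide alone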
# Mcl1-Bid inh: disrupts binding of human Mcl-1 to Bid peptide | Q07820 | TR-FRET Mcl-1/Bid-Dy647 peptide binding, 1536-well | inhibition, % at 21.7 µM | 0.97% of 220,000 active;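 active means compounds that cut the binding signal by more than half at the single screening dose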;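 further: His-tagged Mcl-1 with europium anti-His antibody binding Bid BH3 peptide; 0% = Mcl-1 plus peptide wells and 100% = peptide-only wells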
# The depositor's hits bear a star; / = not tested or not shown; [ ] = another dose, or the depositor's remark. Sampled rows, rich in hits. Any-hit rate of the full collection: about 3.3%.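 How the source made its calls, unless noted: active means inhibition above about 30% (limit read from the data); inactive means the rest.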
SMILES,Mcl1 Noxa PPI,Bim-Mcl-1,eIF4E-4G inh,14-3-3 Bad PPI,NCF1 inh,Mcl1-Bid inh
COc1ccc(S(=O)(=O)NCC2CCCN(C(=O)CC3CCCC3)C2)cc1 (centres undefined),4.1,-2.0,2.4,-4.7,-2.5,-20.1
Cc1ccc(-n2c(N)c(C(N)=O)sc2=S)cc1,5.3,-5.0,33.5*[fluorescence artefact?],30.3,-4.3,-18.5
Cc1noc(C)c1COc1cccc(C(=O)OC(C)C(=O)Nc2c(C)n(C)n(-c3ccccc3)c2=O)c1 (centres undefined),6.7,0.0,-1.3,2.6,-11.8,-36.0
Clc1ccc(-c2nnnn2-c2ccc(Cl)cc2)cc1,-8.6,/,-5.0,1.9,0.9,-4.5
Cc1ccc2[nH]c(=O)c(CN(C)C(=O)c3cccs3)cc2c1,12.3,0.0,1.7,1.0,-4.4,3.9
Cc1ccc2nc(NC(=O)c3ccc(N4C(=O)CCC4=O)cc3)sc2c1,58.4*,1.0,1.3,0.5,-28.5,0.4
N#Cc1c(-c2ccccc2)nc(-c2ccccc2)nc1N1CCOCC1,23.8,-1.0,-0.9,5.0,-16.7,50.9*
O=C(CSc1nnc(-c2ccc(S(=O)(=O)N3CCCC3)cc2)o1)NCc1ccco1,24.7,1.0,11.5,1.9,-13.5,-18.4
S=c1[nH]nc(-c2ccc3ccccc3n2)n1-c1ccc2ncccc2c1,70.0*,-1.0,5.5,-11.1,-7.3,-130.1
COc1cc(CNCCCN2CCOCC2)cc(Br)c1OCC(=O)N1CCCCC1,12.8,3.0,2.3,45.6,-13.7,4.0
COc1ccc(NC(=S)N(CCCN2CCCC2)Cc2cccn2Cc2ccc(Cl)cc2)cc1Cl,27.9,0.0,8.6,0.5,43.1*,-30.2
Cc1ccc(Cn2nc(C)c(NC(=O)CSc3nc4c(c(C(F)(F)F)n3)CCc3ccccc3-4)c2C)cc1,34.2,-3.0,30.2*,66.1,49.7*,74.2*
COc1ccc(CCNC(=O)CN(c2ccc(OC)c(OC)c2)S(C)(=O)=O)cc1,75.1*,-4.0,1.8,-1.9,7.5,-18.7
CNc1ccc(Br)cc(C(=O)/C=C/c2cc(OC)ccc2OC)c1=O,86.8*,13.0,10.1,21.8,-6.6,8.5
C#CCn1c(=NC(=O)c2sc3ccccc3c2Cl)sc2cc(S(N)(=O)=O)ccc21,-32.0,-4.0,14.0,77.2*[fluorescence artefact?],-46.4,-20.6
COc1ccc2[nH]cc(S(=O)(=O)c3ccc(C)cc3)c2c1,6.5,0.0,4.7,4.9,4.5,10.0
CCOC(=O)N1CCC(n2c(SCC(=O)c3ccccc3)nc3ccsc3c2=O)CC1,-202.9,0.0,-54.9,14.8,2.9,65.1*
CC(C)CCc1noc(CN(CC2CCC2)CC2CCCO2)n1 (centres undefined),-3.0,/,-10.9,6.6,5.5,-8.0
O=S(=O)(Nc1ccc(Cl)cc1)c1ccc2c(c1)CCO2,3.4,/,-0.9,98.0*,-15.1,16.4
Cc1cc(N2CCC(C)CC2)nc(NCc2ccccc2)n1,18.1,-1.0,-1.0,-3.4,1.6,1.6
CCCCCCCC[n+]1cccc2c3ccccc3ccc21,22.0,-1.0,3.1,7.9,20.8,10.3
OC(COCC1COc2ccccc2O1)CN1CCN(c2ccccn2)CC1 (centres undefined),22.9,-1.0,-0.8,80.0*,8.2,9.1
COc1cc(/C=C2/NC(=O)N(Cc3ccccc3F)C2=O)cc(OC)c1O,56.8*,51.0*,4.3,-1.9,-10.3,-46.2
Cc1ccc(C2=NNC3(CCOC(C)(C)C3)S2)cc1 (centres undefined),-27.3,0.0,-0.4,-13.6,-2.3,-66.9
OC(c1ccccn1)c1c[nH]c2ccccc12 (centres undefined),0.2,1.0,-6.3,16.0,35.2*,-36.8
SMILES,Mcl1 Noxa PPI,Bim-Mcl-1,eIF4E-4G inh,14-3-3 Bad PPI,NCF1 inh,Mcl1-Bid inh
CSCCC1NC(=O)N(C(C)C(=O)Nc2cc(Cl)cc(Cl)c2)C1=O (centres undefined),4.4,2.0,-0.5,-7.7,-10.9,-33.3
Cc1cc(C)n2nc(C(=O)NCc3ccccc3)nc2n1,-9.7,0.0,-2.4,2.1,-6.8,0.6
O=C1Nc2ccc(F)cc2C12Nc1ccccc1-c1nnc(SCc3ccccc3)nc1O2 (centres undefined),15.5,-3.0,-12.1,-0.8,13.5,1.9
C=CCNc1nc(-c2ccc(O)c(C(N)=O)c2)cs1,34.6,0.0,10.5,75.9*,-5.9,-25.7
CN(Cc1cnn(C)c1)Cc1nc(Cc2ccccc2Cl)no1,4.5,0.0,-6.1,-7.5,42.9*,-2.4
COC(=O)c1cccc(NC(=S)NCc2ccc(Cl)cc2)c1,9.2,-6.0,-3.8,-13.7,-6.4,-17.1
